Reference: PubChem BioAssay (NCATS)
Values without a mark were called inactive. Results filed as inconclusive are left out. Active and inactive are the calls of the source. Unless noted, calls come from the whole dose curve; as a rule, active = well fitted curve in either direction with a large enough effect (not every such curve was filed as active); inconclusive = small, poorly fitted or top-dose-only effect, or another doubt; inactive = flat fitted curve, though single readings scatter.

How the values were obtained:
[1] = AP1 Signaling Pathway (AID 357); conditions: ME-180 AP-1-bla reporter, EGF-induced, beta-lactamase ratio, 5 h; at 17.2 µM (top of the series) unless noted;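 note: ME-180 reporter cells stimulated with EGF at its EC50 level; % is set by controls: 0 for no effect and ±100 for the full control effect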
Procedure, shortened: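 Modulation of EGF-driven AP-1 transcription was assessed with a beta-lactamase reporter in ME-180 cells. Compound and EC50 EGF were co-incubated 5 hours at 37 °C before 2.5-hour CCF4 loading at room temperature and dual-emission reading.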

[2] = NFAT Signaling Pathway (AID 444); conditions: Jurkat NFAT-bla M1, carbachol, beta-lactamase ratio, 5 h; at 17.2 µM (top of the series) unless noted;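 note: carbachol stimulus at about its EC50 of 1 µM final; % is set by controls: 0 for no effect and ±100 for the full control effect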
Procedure, shortened: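 Jurkat cells with NFAT-driven β-lactamase reporter and co-expressed M1 receptor, stimulated with carbachol (final 1 uM, ~EC50), compound titration, 5 h at 37 °C. CCF4 loaded 1 h at RT; 460/530 nm ratio gave %activity and AC50.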

[3] = target: Glucocorticoid receptor (Homo sapiens) (UniProt P04150); assay: GR-GFP Redistribution (AID 450;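 active = compounds whose dose series gives a full or clear partial fitted curve of increased nuclear translocation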; note: potency is the fitted concentration of half-maximal effect)
[4] = Stat Signaling Pathway (AID 446); conditions: ME-180 SIE beta-lactamase reporter, IL-6 stimulated, 5 h; at 17.2 µM (top of the series) unless noted;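 note: ME-180 cervical cancer cells given 40 pM IL-6 alongside compound; SIE-controlled beta-lactamase reporter measured as 460/530 nm FRET emission ratio; % is set by controls: 0 for no effect and ±100 for the full control effect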
Procedure, shortened: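 Screening format detects activators and inhibitors alike: ME-180 SIE-bla cells stimulated at 40 pM IL-6 for 5 hrs with compound, then dual-emission beta-lactamase read at 405 nm excitation.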

[5] = qHTS Assay for Identification of Small Molecule Agonists for Hypoxia Response Element Signaling Pathway (AID 914; active = well fitted activation curve with a large enough effect in the signal ratio, with a control signal flat, not every such curve was filed as active; the % refers to the signal ratio; note: potency is the fitted concentration of half-maximal effect; for activation: % of control where 0% means no effect); conditions: ME-180 (cervical carcinoma) HRE-bla reporter, beta-lactamase ratio, CoCl2, 17 h; activation: active compounds read high
Procedure, shortened: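 Reporter activity (beta-lactamase, CCF4 460nm/530nm ratio) in HRE-bla ME-180 cells is recorded after 17 h compound exposure with EC50 CoCl2 at 37 degrees Celsius. AC50 values come from titration data.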

Sequence of Glucocorticoid receptor (Homo sapiens) (P04150 whole entry, looked up): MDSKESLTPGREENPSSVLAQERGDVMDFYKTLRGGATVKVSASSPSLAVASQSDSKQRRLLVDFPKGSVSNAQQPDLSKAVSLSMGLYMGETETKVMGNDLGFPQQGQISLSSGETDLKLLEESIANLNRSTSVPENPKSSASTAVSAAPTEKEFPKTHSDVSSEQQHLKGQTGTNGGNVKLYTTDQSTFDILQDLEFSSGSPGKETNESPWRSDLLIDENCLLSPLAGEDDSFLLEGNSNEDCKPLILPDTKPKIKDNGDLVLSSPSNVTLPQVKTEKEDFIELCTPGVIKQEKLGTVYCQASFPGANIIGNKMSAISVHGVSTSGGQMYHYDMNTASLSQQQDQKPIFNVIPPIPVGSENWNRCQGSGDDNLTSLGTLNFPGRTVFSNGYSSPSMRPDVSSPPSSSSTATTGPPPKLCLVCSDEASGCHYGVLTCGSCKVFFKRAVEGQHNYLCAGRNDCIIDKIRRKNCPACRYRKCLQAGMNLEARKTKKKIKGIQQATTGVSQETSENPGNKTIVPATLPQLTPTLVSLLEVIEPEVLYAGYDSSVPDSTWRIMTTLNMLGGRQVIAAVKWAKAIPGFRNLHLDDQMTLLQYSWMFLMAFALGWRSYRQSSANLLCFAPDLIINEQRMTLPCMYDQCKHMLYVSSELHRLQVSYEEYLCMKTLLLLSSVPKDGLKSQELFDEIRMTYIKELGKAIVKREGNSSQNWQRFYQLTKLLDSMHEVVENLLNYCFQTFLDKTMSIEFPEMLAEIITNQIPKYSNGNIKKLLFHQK

SMILES	activity change, negative = inhibition [1] [%]	activity change, negative = inhibition [2]	Potency [3] [µM]	activity, negative = inhibition [4] [%]	activation [5] [%]	Potency [5]
COc1ccc(N(CN2C(=O)C3C4C=CC(C4)C3C2=O)C(=O)c2ccco2)cc1 (centres undefined)	-8.5	12.6%	> 20.6	–	–	–
COC(=O)c1ccc(C2NC(C(=O)O)CS2)cc1 (centres undefined)	5.95	6.25%	> 20.6	–	–	–
Cc1cc(=O)oc(C)c1C(=O)NCC(C)NC(=O)c1c(C)cc(=O)oc1C (centres undefined)	0.223	10.2%	> 20.6	–	–	–
CCCCc1nc(NCCNC(=O)c2ccco2)c(C#N)c2c1CSC(C)(C)C2	-22.7	12.2%	> 20.6	–	–	–
COc1cc2c(cc1OC)C1(CCCC1)C(N)=C2C#N	-17.7	-1.71%	> 20.6	–	–	–
Cc1ccc(SCc2[nH]nc3c2C(c2ccc(C)o2)C(C#N)=C(N)O3)cc1 (centres undefined)	-23.1	-18.9%	> 20.6	–	–	–
O=C(/C=C/c1ccccc1)c1ccccc1	19.8	-14.4%	> 20.6	–	–	–
NC(=O)CSc1nc(N)c2c3c(sc2n1)CCCCC3	-2.28	-8.37%	> 20.6	-4.35	-10.3	–
O=C(O)CCCC(=O)Nc1ccn(-c2ccccc2)n1	1.68	-4.19%	> 20.6	0.897	6.56	–
CCCCOc1nc2ccccc2nc1C(C#N)C(=O)NC1CCCCC1 (centres undefined)	8.43	-13.6%	> 20.6	25.7	–	12.6 µM (active)
CC(=O)Nc1ccccc1O	0.55	16%	–	2.83	8.91	–
Cc1cc(=O)oc2c(CN3CCCCC3)c(O)c(Cl)cc12	22.5	23.5%	> 20.6	–	–	–
CC(=O)Oc1oc(-c2ccccc2)nc1/C=N/c1ccccn1	-71.1	-130% (active)	> 20.6	–	–	–
CC1(C)Cc2c(C#N)c(NCCc3ccccc3)nc(-c3ccco3)c2CO1	14.4	80.9% [activator] (active)	> 20.6	–	–	–
CC1(C)CC(=O)C(C=Nc2ccc(Cl)cn2)=C(O)C1	-10.2	17.4%	> 20.6	21.1	-14.7	–
